Values joined by “and” are separate entries in the source; they are usually repeats but may differ in a detail not shown here. Equal values may be shown once. Records with an inconclusive call do not appear. Where a call stands in place of a potency, no number is given. Some compounds were tested as several samples or in several runs, with calls that do not always agree. Active and inactive are the calls of the source. Unless noted, calls come from the whole dose curve. Numbered stars: 1 amine (or outer) side, 2 acyl side, 3 side chain; on linkers, the order of the positions; unused ones are H or OH. Bridge positions count the residues as written; N and C are the ends. Square brackets hold non-standard residues; d marks the D form. Peptide text beside a SMILES is read from it. I, II: the chains in the order shown. Actinocin(9to1) = Cc1c2oc3c(C)ccc(C(=O)[*:1])c3nc-2c(C(=O)[*:2])c(N)c1=O; NMeV = CN[C@H](C(=O)O)C(C)C; Sar = CNCC(=O)O
Potency is the fitted concentration of half-maximal effect.

A short description of the first assay: Nuclear factor erythroid 2-related factor 2/antioxidant responsive element (Nrf2/ARE) small molecule agonists: qHTS cell viability counter screen in human keratinocytes (AID 1919968; active = well fitted cell-killing curve with a large enough effect in the repeat runs; note: nearly all actives have a fitted effect of over 55% in size). The conditions noted are these: KeratinoSens HaCaT ARE cells viability, CellTiter-Fluor, 24 h; series mostly up to 92.4 µM. Summed up:
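Measured as CellTiter-Fluor fluorescence, this readout tracks cytotoxicity in the same wells as the ARE-luciferase screen. HaCaT reporter cells (1,500/well) received compounds after a 5 h pre-incubation and were exposed for 23 h.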
For orientation: Quantitative high-throughput screening tests each substance at several concentrations.
For `COC(=O)c1c(Cl)c(Cl)c(C(=O)OC)c(Cl)c1Cl`, the Potency result was “inactive”.

Consider `c1ccc2cc3c4ccccc4c4ccccc4c3cc2c1`, for which the Potency entry was “inactive”.

With `Cn1cc(S(C)=O)c(=O)c2ccc(F)cc21` (stereo not drawn), the Potency result is “inactive”.

For `O=Cc1ccc(C(=O)O)cc1`, the Potency result was “inactive”.

As to `CC(C)=CCC[C@H](C)CC=O`, the Potency result is “inactive”.

As to `CCC(=O)OCc1ccccc1`, the Potency entry is “inactive”.

For `CCCCCC(=O)O[C@]1(C(C)=O)CC[C@H]2[C@@H]3CCC4=CC(=O)CC[C@]4(C)[C@H]3CC[C@@]21C`, the Potency is 30.4 µM (active).

As for `BrC1CCC(Br)C(Br)CCC(Br)C(Br)CCC1Br` (stereo not drawn), the Potency is 17.2 µM (active).

In the case of `O=[N+]([O-])c1ccc2c(c1)Cc1ccccc1-2`, the Potency result is “inactive”.

As to `CCC1COC(=O)O1` (stereo not drawn), the Potency entry was “inactive”.

For `C=C(C)C(=O)OCCCCCCOC(=O)C(=C)C`, the Potency entry is “inactive”.

On to `Cc1c2oc3c(C)ccc(C(=O)N[C@@H]4C(=O)N[C@H](C(C)C)C(=O)N5CCC[C@H]5C(=O)N(C)CC(=O)N(C)[C@@H](C(C)C)C(=O)O[C@@H]4C)c3nc-2c(C(=O)N[C@@H]2C(=O)N[C@H](C(C)C)C(=O)N3CCC[C@H]3C(=O)N(C)CC(=O)N(C)[C@@H](C(C)C)C(=O)O[C@@H]2C)c(N)c1=O` (I: T[dV]P[Sar][NMeV] / II: T[dV]P[Sar][NMeV]; ester I:1-I:C, II:1-II:C; linker I:N-II:N via Actinocin(9to1)), for which the Potency was 0.0421 µM (active).

As for `O=[N+]([O-])c1ccccc1Nc1ccccc1`, the Potency result was “inactive”.

`CCN1CCCC(OC(=O)C(c2ccccc2)c2ccccc2)C1` (stereo not drawn): the Potency entry was “inactive”.

Regarding `O=C1CCCCCCCCCCCCCCCO1`, the Potency entry was “inactive”.

Consider `O=C(O[C@@H](C(=O)O)[C@@H](OC(=O)c1ccccc1)C(=O)O)c1ccccc1`, for which the Potency entry was “inactive”.

`CN(C)CCCNCCCN(C)C`: the Potency result is “inactive”.

For the molecule `CCC(=O)OC(C)c1ccccc1` (stereo not drawn), the Potency result was “inactive”.

As for `CC(C)CC(C)(N)C#N` (stereo not drawn), the Potency result was “inactive”.

Take `Cc1cc(C)cc(O)c1`: the Potency result is “inactive”.

For `C=C(C)[C@@H]1CCC2=CC(=O)C[C@@H](C)[C@]2(C)C1`, the Potency result is “inactive”.

In the case of `O=c1[nH]c(=O)c2ccccc2o1`, the Potency entry was “inactive”.

For `COCCOCCOCCOCCO`, the Potency entry was “inactive”.

As to `CCCCCCCCCCCCCCC(=O)NC(CO)CCCCCCCCCCCCCC` (stereo not drawn), the Potency result is “inactive”.

With `C[C@@H]1CCC[C@H](C)N1CCCC(O)(c1ccccc1)c1ccccn1` (stereo partly drawn), the Potency result was “inactive”.

In the case of `CCCCCCCCCC(C)=O`, the Potency result is “inactive”.

On to `CN(C)c1ccc(C(=N)c2ccc(N(C)C)cc2)cc1`, for which the Potency was 24 µM (active) and 23.4 µM (active).

Regarding `CCCCCCCCCC/C=C/C#N`, the Potency entry was “inactive”.

Take `CNC(=O)Nc1ccc(Cl)c(Cl)c1`: the Potency entry is “inactive”.

Take `[Cl][Eu]([Cl])[Cl]`: the Potency entry is “inactive”.

Regarding `c1cnc2cc3c(cc2n1)C1CNCC3C1`, the Potency result was “inactive”.

On to `Nc1c(NC/C=C\COc2cc(CN3CCCCC3)ccn2)c(=O)c1=O`, for which the activity change, negative = cytotoxicity was 1.77% [at 19 µM] (inactive).

For the molecule `FC(F)(F)C(Cl)(Cl)Cl`, the Potency result is “inactive”.

For `CCc1ccc(C=O)cc1`, the Potency entry was “inactive”.

In the case of `COC(=O)Cc1cccc2ccccc12`, the Potency entry is “inactive”.

Turning to `CCCc1c2oc(C(=O)O)cc(=O)c2cc2c(=O)cc(C(=O)O)n(CC)c12`, the Potency entry was “inactive”.

As to `CO[C@H]1C=CO[C@@]2(C)Oc3c(C)c(O)c4c(O)c(c(/C=N/N5CCN(C)CC5)c(O)c4c3C2=O)NC(=O)/C(C)=C\C=C[C@H](C)[C@H](O)[C@@H](C)[C@@H](O)[C@@H](C)[C@H](OC(C)=O)[C@@H]1C`, the Potency result was “inactive”.

Consider `O=C(O)Cc1ccc(CCNS(=O)(=O)c2ccc(Cl)cc2)cc1`, for which the Potency entry is “inactive”.

For the molecule `Cc1cc(C)c(C(=O)O)c(C)c1`, the Potency entry was “inactive”.

The nature of the next assay: Nuclear factor erythroid 2-related factor 2/antioxidant responsive element (Nrf2/ARE) small molecule agonists: luciferase reporter gene qHTS assay in human keratinocytes (AID 1919969). Note: nearly all actives have a fitted effect of over 35% in size. The following applies: KeratinoSens HaCaT ARE-luciferase, luminescence, 24 h; series mostly up to 92.4 µM.
As for `COC(=O)c1c(Cl)c(Cl)c(C(=O)OC)c(Cl)c1Cl`, the Potency was 30.6 µM (active).

For `c1ccc2cc3c4ccccc4c4ccccc4c3cc2c1`, the Potency is 24.4 µM (active).

Regarding `Cn1cc(S(C)=O)c(=O)c2ccc(F)cc21` (stereo not drawn), the Potency entry is “inactive”.

Take `O=Cc1ccc(C(=O)O)cc1`: the Potency entry was “inactive”.

For `CC(C)=CCC[C@H](C)CC=O`, the Potency entry was “inactive”.

For the molecule `CCC(=O)OCc1ccccc1`, the Potency entry was “inactive”.

Consider `CCCCCC(=O)O[C@]1(C(C)=O)CC[C@H]2[C@@H]3CCC4=CC(=O)CC[C@]4(C)[C@H]3CC[C@@]21C`, for which the Potency entry was “inactive”.

As to `BrC1CCC(Br)C(Br)CCC(Br)C(Br)CCC1Br` (stereo not drawn), the Potency is 9.65 µM (active) and 16.3 µM (active).

With `O=[N+]([O-])c1ccc2c(c1)Cc1ccccc1-2`, the Potency result is “inactive”.

Turning to `CCC1COC(=O)O1` (stereo not drawn), the Potency result is “inactive”.

In the case of `C=C(C)C(=O)OCCCCCCOC(=O)C(=C)C`, the Potency result is “inactive”.

Consider `Cc1c2oc3c(C)ccc(C(=O)N[C@@H]4C(=O)N[C@H](C(C)C)C(=O)N5CCC[C@H]5C(=O)N(C)CC(=O)N(C)[C@@H](C(C)C)C(=O)O[C@@H]4C)c3nc-2c(C(=O)N[C@@H]2C(=O)N[C@H](C(C)C)C(=O)N3CCC[C@H]3C(=O)N(C)CC(=O)N(C)[C@@H](C(C)C)C(=O)O[C@@H]2C)c(N)c1=O` (I: T[dV]P[Sar][NMeV] / II: T[dV]P[Sar][NMeV]; ester I:1-I:C, II:1-II:C; linker I:N-II:N via Actinocin(9to1)), for which the Potency result was “inactive and 42.2 nM (active)”.

As for `O=[N+]([O-])c1ccccc1Nc1ccccc1`, the Potency result was “inactive”.

Regarding `CCN1CCCC(OC(=O)C(c2ccccc2)c2ccccc2)C1` (stereo not drawn), the Potency result was “inactive”.

For the molecule `O=C1CCCCCCCCCCCCCCCO1`, the Potency result was “inactive”.

For the molecule `O=C(O[C@@H](C(=O)O)[C@@H](OC(=O)c1ccccc1)C(=O)O)c1ccccc1`, the Potency result was “inactive”.

Regarding `CN(C)CCCNCCCN(C)C`, the Potency result is “inactive”.

In the case of `CCC(=O)OC(C)c1ccccc1` (stereo not drawn), the Potency result is “inactive”.

`CC(C)CC(C)(N)C#N` (stereo not drawn): the Potency entry was “inactive”.

As to `Cc1cc(C)cc(O)c1`, the Potency entry was “inactive”.

On to `C=C(C)[C@@H]1CCC2=CC(=O)C[C@@H](C)[C@]2(C)C1`, for which the Potency result was “inactive”.

For `O=c1[nH]c(=O)c2ccccc2o1`, the Potency result was “inactive”.

Take `COCCOCCOCCOCCO`: the Potency result was “inactive”.

For the molecule `CCCCCCCCCCCCCCC(=O)NC(CO)CCCCCCCCCCCCCC` (stereo not drawn), the Potency entry was “inactive”.

Regarding `C[C@@H]1CCC[C@H](C)N1CCCC(O)(c1ccccc1)c1ccccn1` (stereo partly drawn), the Potency entry is “inactive”.

With `CCCCCCCCCC(C)=O`, the Potency entry is “inactive”.

Regarding `CN(C)c1ccc(C(=N)c2ccc(N(C)C)cc2)cc1`, the Potency is 60.4 µM (active) and 52.4 µM (active).

`CCCCCCCCCC/C=C/C#N`: the Potency result was “inactive”.

Take `CNC(=O)Nc1ccc(Cl)c(Cl)c1`: the Potency result is “inactive”.

Regarding `[Cl][Eu]([Cl])[Cl]`, the Potency entry was “inactive”.

As for `c1cnc2cc3c(cc2n1)C1CNCC3C1`, the Potency result was “inactive”.

In the case of `Nc1c(NC/C=C\COc2cc(CN3CCCCC3)ccn2)c(=O)c1=O`, the activity, positive = activation is -5.23% [at 19 µM] (inactive).

Take `FC(F)(F)C(Cl)(Cl)Cl`: the Potency result is “inactive”.

As to `CCc1ccc(C=O)cc1`, the Potency result was “inactive”.

Consider `COC(=O)Cc1cccc2ccccc12`, for which the Potency entry was “inactive”.

For `CCCc1c2oc(C(=O)O)cc(=O)c2cc2c(=O)cc(C(=O)O)n(CC)c12`, the Potency result was “inactive”.

With `CO[C@H]1C=CO[C@@]2(C)Oc3c(C)c(O)c4c(O)c(c(/C=N/N5CCN(C)CC5)c(O)c4c3C2=O)NC(=O)/C(C)=C\C=C[C@H](C)[C@H](O)[C@@H](C)[C@@H](O)[C@@H](C)[C@H](OC(C)=O)[C@@H]1C`, the Potency entry is “inactive”.

Take `O=C(O)Cc1ccc(CCNS(=O)(=O)c2ccc(Cl)cc2)cc1`: the Potency entry was “inactive”.

In the case of `Cc1cc(C)c(C(=O)O)c(C)c1`, the Potency entry is “inactive”.

Source of the values: PubChem BioAssay (Tox21).
